Source: PubChem BioAssay (National Center for Advancing Translational Sciences (NCATS))
Resorufin fluor: resorufin region autofluorescence. 0.04% of 59,000 active. Compound fluorescence, resorufin region 547/598 nm, buffer; hits give high values. max dye-equivalent concentration, M
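Tris 100 mM pH 8.0; compound added, 15 min RT; CCD imager read, ex 547 nm/em 598 nm; signal normalized to resorufin standard curve (six concentrations per plate) as dye-equivalent concentration.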
Texas Red fluor: Texas Red region autofluorescence; AID 587; Compound fluorescence, Texas Red channel, 547/618 nm; hits give high values; max dye-equivalent concentration, M; 0.06% of 59,000 active; in the data active = max dye-equivalent concentration above about 10 nM; inconclusive = between about 1.1 nM and that limit
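Compound fluorescence was read after 15 min at room temperature in 100 mM Tris, pH 8.0, using 547 nm excitation and 618 nm emission across a concentration series. It was expressed as Texas Red dye-equivalent concentration from an on-plate standard curve.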
A488 autofl: compound fluoresces in the A488 spectral region; compound autofluorescence, A488 spectral region, dye equivalency; Compound Type: qHTS ECL - MLSMR; max dye equivalency, M; 0.1% of 59,000 active; AID 591
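Compounds pin-transferred into 100 mM Tris buffer, pH 8.0, incubated 15 min at room temperature, then imaged with 480 nm excitation/540 nm emission filters. Fluorescence converted to Alexa 488 dye-equivalent concentration via an on-plate six-point A488 standard curve.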
Fluorescein fluor: compound autofluorescence in fluorescein spectral region; Compound autofluorescence, 480/540 nm, fluorescein-equivalent; hits give high values; max fluorescein-equivalent concentration, M; 0.91% of 59,000 active; AID 593; in the data active = max fluorescein-equivalent concentration above about 10 nM; inconclusive = between about 1.1 nM and that limit
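Tris 100 mM pH 8.0; 15 min RT; CCD read, ex 480/em 540 nm. Output: fluorescein-equivalent concentration per compound concentration, from six-point dye series on each plate.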
A647 autofl: compound fluoresces in the A647 spectral region. Compound fluorescence, A647 channel (570/671 nm), Tris buffer. max dye-equivalent concentration, M. 59,000 tested, under 10 active. AID 592
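Buffer was dispensed, compounds and Alexa 647 standards were pin-transferred, and plates sat 15 min at room temperature. Intensity at 570/671 nm was then converted to dye-equivalent concentration using the plate's A647 standard curve.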
Rhodamine autofl: rhodamine region autofluorescence. 0.05% of 59,000 active. max dye-equivalent concentration, M. AID 594. Rhodamine-region fluorescence, 547/598 nm, Tris buffer; hits give high values; in the data active = max dye-equivalent concentration above about 11 nM; inconclusive = between about 1.1 nM and that limit
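Read-out is relative fluorescence at 547 nm excitation and 598 nm emission, expressed as dye-equivalent concentration using rhodamine standards on every plate. Each compound was profiled across a concentration series after 15 min in 100 mM Tris, pH 8.0.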
Numbers stand for hits; 0 = inactive; ? = inconclusive; ! = not confirmed by another sample. Compounds with a hit are over-represented: about 0.95% of the library has one in this group of screens. Unless noted, no rule for the calls is given here.

SMILES | Resorufin fluor | Texas Red fluor | A488 autofl | Fluorescein fluor | A647 autofl | Rhodamine autofl
CC(C)(C)OC(=O)N1CC=C2C(C#N)=C(N)C(C#N)(C#N)[C@H](c3cccnc3)[C@H]2C1 | 0 | 0 | 0 | ? | 0 | 0
C[C@H]1[C@H](C)CC[C@]2(C(=O)O)CC[C@]3(C)C(=CC[C@@H]4[C@]5(C)C[C@H](O)[C@@H](O)[C@@](C)(CO)[C@@H]5[C@H](O)C[C@@]43C)[C@H]12 | 0 | 0 | 0 | ? | 0 | 0
Cc1cc(=O)oc2c(CN3CCC(C)CC3)c(O)c(Cl)cc12 | 0 | 0 | 0 | 1.12e-08M | 0 | ?
CCOC(=O)c1c(C)oc2ccc(O)c(CN(C)C)c12 | 0 | 0 | 0 | ? | 0 | 0
O=c1cc(-c2ccccc2)oc2cc(O[C@H]3O[C@H](CO)[C@@H](O)[C@H](O)[C@@H]3O)c(O)c(O)c12 | 0 | 0 | 0 | 0 | 0 | 0
Cc1ccc(S(=O)(=O)N2CCC(C(=O)Nc3nnc(C4CCCC4)s3)CC2)cc1 | 0 | 0 | 0 | 1.2e-08M | 0 | 0
CCN(CC)c1ccc2c(Cl)c(Br)c(=O)oc2c1 | 0 | 0 | 0 | ? | 0 | 0
CCN(CC)c1ccc2c(c1)oc(=O)c1c(Cl)cc(=O)oc12 | 0 | 0 | 2.5e-08M | 4.8e-07M | 0 | 0
CCCN1CCCc2cc(CN)ccc21 | 0 | 0 | ? | 3.28e-08M | 0 | 0
Cn1cnnc1Sc1nc2ccccc2nc1NS(=O)(=O)c1ccccc1 | 0 | 0 | 0 | ? | 0 | 0
N[C@@H](C(=O)O)[C@@H]1C[C@H]1C(=O)O | 0 | 0 | 0 | ? | 0 | 0
COc1ccc2nc(N3CCC(C)CC3)c(C#N)cc2c1 | 0 | 0 | 0 | ? | 0 | 0
Cc1c(C2Nc3ccccc3NC3=C2C(=O)CC(C)(C)C3)cnn1C (configuration not stated) | 0 | 0 | 0 | 1.1e-08M! | 0 | 0
CC1CC=C2C(C#N)=C(N)C(C#N)(C#N)C(c3cccs3)C2C1 (configuration not stated) | 0 | 0 | 0 | 2.7e-08M | 0 | 0
CC(C)(C)c1onc(OCP(=O)(O)O)c1C[C@@H](N)C(=O)O | 0 | ? | 0 | 0 | 0 | 0
O=[n+]1c2c(n([O-])c3cc(F)c(N4CCCC4)cc31)CCC2 | ? | ? | ? | 1.7e-07M | 0 | ?
CC(=O)[C@@]1(O)Cc2c(O)c3c(c(O)c2[C@H](O[C@H]2C[C@H](N)[C@H](O)[C@H](C)O2)C1)C(=O)c1ccccc1C3=O | 2.4e-08M | ? | 2.4e-08M | 4.7e-07M | 0 | 4.2e-08M
CC(=O)O[C@H]1CC[C@@]2(C)[C@@H](CC[C@@]3(C)[C@H]2C(=O)C=C2[C@H]4C[C@](C)(C(=O)OCCN5CCCCC5)CC[C@]4(C)CC[C@@]23C)C1(C)C | 0 | 0 | 0 | 0 | 0 | 0
CCCCN(CCCC)c1nc2ccccc2nc1C(C#N)C(=O)NCCCOC (configuration not stated) | 0 | 0 | ? | 5.73e-08M | 0 | 0
COC1=CC(=O)C[C@@H](C)[C@@]12Oc1c(Cl)c(OC)cc(OC)c1C2=O | 0 | 0 | 0 | 0 | 0 | 0
COc1cccc2c1C(=O)c1c(O)c3c(c(O)c1C2=O)C[C@](O)(C(C)=O)C[C@H]3O[C@@H]1C[C@H](N)[C@H](O)[C@H](C)O1 | 4.5e-08M | 5.9e-08M | ? | 2e-07M | 0 | 6e-08M
CC1CN(c2nc3ccccc3nc2C(C#N)C(=O)NC2CCCCC2)CC(C)O1 (configuration not stated) | 0 | 0 | 1.4e-08M | 2.9e-07M | 0 | 0
Cc1c(Nc2nc3ccccc3nc2NS(=O)(=O)c2ccccc2)c(=O)n(-c2ccccc2)n1C | 0 | 0 | 0 | 0 | 0 | 0
COc1ccc2c(OC)c3ccoc3nc2c1OC | 0 | ? | 0 | 1e-08M! | 0 | 0
COc1cccc(Cn2c(=O)c(-c3cccc(C#N)c3)nc3cnc(Nc4ccccc4)nc32)c1 | 0 | 0 | 0 | 1.28e-08M | 0 | 0
SMILES | Resorufin fluor | Texas Red fluor | A488 autofl | Fluorescein fluor | A647 autofl | Rhodamine autofl
COc1cc(C2C3=C(CC(C)(C)CC3=O)Nc3c2c(=O)[nH]c(=O)n3Cc2ccccc2)ccc1O (configuration not stated) | 0 | 0 | 0 | ? | 0 | 0
COCCn1c(=O)c(-c2cccc(C#N)c2)nc2cnc(Nc3ccccc3)nc21 | 0 | 0 | 0 | ? | 0 | 0
O=c1c(-c2ccccc2)[n+]([O-])c2ccccc2n1O | 0 | 0 | 0 | 1.73e-08M | 0 | 0
CC1(C)CC(=O)C2=C(C1)OC(N)=C(C#N)C21CCN(Cc2ccccc2)CC1 | 0 | 0 | ? | 3.17e-08M | 0 | 0
N[C@H](CS(=O)O)C(=O)O | 0 | ? | 0 | 0 | 0 | 0
CN(C)S(=O)(=O)N1CCc2ccccc21 | 0 | 0 | 0 | 0 | 0 | 0
C[C@@]12C(=O)OC(=O)[C@@]1(C)[C@H]1CC[C@@H]2O1 | 0 | ? | 0 | ? | 0 | 0
CN(C)/C=c1\sc2c(C#N)cc(C(=O)c3ccc(Br)cc3)n2c1=O | 0 | 0 | 4.3e-08M | 8.1e-07M | 0 | 0
N#Cc1cccc(-c2nc3cnc(Nc4ccccc4)nc3n(C[C@H]3CCCO3)c2=O)c1 | 0 | 0 | 0 | 1.28e-08M | 0 | 0
CCOC(=O)C1=C(C)OC(N)=C(C#N)C1c1cc(OC)c2c(c1)OCO2 (configuration not stated) | 0 | 0 | 0 | ? | 0 | 0
COc1ccc([C@@H]2OC[C@]3(COC(C)=O)[C@H](C)C=C(C)[C@@H]2[C@H]3C)cc1 | 0 | 0 | 0 | 0 | 0 | 0
CC(=O)c1c(O)c(C)c(O)c2c1OC1=CC(=O)[C@H](C(C)=O)C(=O)[C@]12C | 0 | 0 | 0 | 0 | 0 | 0
CCCCOC(=O)C(C#N)c1nc2ccccc2nc1N1CCOCC1 (configuration not stated) | 0 | 0 | ? | 2.89e-08M | 0 | 0
CCn1nc(C)c(/C=C2\CCCC3=C2OC(N)=C(C#N)C3c2c(C)nn(CC)c2C)c1C (configuration not stated) | 0 | 0 | 0 | 2.42e-08M | 0 | 0
C=C1CC[C@@H]2O[C@]2(C)CC[C@@H]2[C@H]1CC2(C)C | 0 | 0 | 0 | 0 | 0 | 0
Cn1c(=O)[nH]c2cc(Cl)cnc21 | 0 | 0 | 0 | 1.8e-08M | 0 | 0
COc1ccc2nc(N3CCC(O)CC3)c(C#N)cc2c1 | 0 | 0 | 0 | 2.3e-08M | 0 | 0
O=S(=O)(NC1CCCCCC1)c1cccc2cccnc12 | 0 | 0 | 0 | 0 | 0 | 0
COc1cccc2c1C(=N)c1c(O)c3c(c(O)c1C2=O)C[C@](O)(C(C)=O)C[C@@H]3O[C@H]1C[C@H](N)[C@@H](O)[C@H](C)O1 | 0 | 1e-08M | 0 | 0 | 0 | ?
C[C@H](O)[C@H](O)[C@@H](O)c1cnc2nc(N)[nH]c(=O)c2n1 | 0 | 0 | 0 | 0 | 0 | 0
CC(CS(=O)(=O)c1cccc2cccnc12)N1CCCCC1 (configuration not stated) | 0 | 0 | 0 | 1.61e-08M | 0 | 0
COc1ccc([C@@H]2CC(=O)c3c(O)cc(O[C@@H]4O[C@@H](CO[C@@H]5O[C@@H](C)[C@@H](O)[C@@H](O)[C@H]5O)[C@@H](O)[C@@H](O)[C@H]4O)cc3O2)cc1O | 0 | 0 | 0 | ? | 0 | 0
NC[C@H](O)C1CCCCCCC1 | 0 | ? | 0 | 0 | 0 | 0
